# From PubChem BioAssay (EPA / NIEHS)
# Inconclusive results are not listed. Active and inactive are the calls of the source. How the source made its calls, unless noted: active means hit-call score of the fitted dose curve at least 0.9, where 1 is the maximum; inactive means score below 0.9.
# What was measured:
# [1] = read-out: Nuclear factor erythroid 2-related factor 2 (Homo sapiens) (UniProt Q16236); test: LTEA_HepaRG_NFE2L2: Life Technologies and Expression Analysis (LTEA) Assay for Nuclear factor erythroid 2-related factor 2 (NFE2L2) Transcription Factor using HepaRG (AID 2283527); conditions: mRNA level, 48 h; actives raise or lower the signal;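 on outcome: TaqMan qRT-PCR transcript level normalised to ACTB GAPDH and POLR2A housekeeping genes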
# Procedure, shortened: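 Human liver HepaRG line treated in duplicate for 48 h with an eight-point series topping at 100 uM. Gene expression of NFE2L2 by qRT-PCR, bidirectionally fitted against the vehicle control.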
# [2] = read-out: succinate dehydrogenase complex iron sulfur subunit B (SDHB), SDHB (gene 6390); test: LTEA_HepaRG_SDHB: Life Technologies and Expression Analysis (LTEA) Assay for succinate dehydrogenase complex iron sulfur subunit B (SDHB) using HepaRG (AID 2283528); conditions: mRNA level, 48 h; actives raise or lower the signal
# Procedure, shortened: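 A human HepaRG culture in serum-free induction medium received test chemicals for 48 h over an eight-point range capped at 100 uM. SDHB expression change was quantified by qRT-PCR.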
# [3] = read-out: Signal transducer and activator of transcription 3 (Homo sapiens) (UniProt P40763); test: LTEA_HepaRG_STAT3: Life Technologies and Expression Analysis (LTEA) Assay for Signal transducer and activator of transcription (STAT3) using HepaRG (AID 2283529); conditions: mRNA level, 48 h; actives raise or lower the signal
# Procedure, shortened: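 In this transcriptional endpoint, HepaRG cultures receive test chemicals at up to 100 uM for 48 h, tested in duplicate. STAT3 mRNA is normalized to ACTB, GAPDH and POLR2A.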
# [4] = read-out: sulfotransferase 2A1 (SULT2A1), SULT2A1 (gene 6822); test: LTEA_HepaRG_SULT2A1: Life Technologies and Expression Analysis (LTEA) Assay for sulfotransferase 2A1 (SULT2A1) using HepaRG (AID 2283531); conditions: mRNA level, 48 h; actives raise or lower the signal
# Procedure, shortened: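 Transcript levels of SULT2A1, quantified by qRT-PCR and normalized to three housekeeping genes, serve as the readout. Human HepaRG cultures receive test chemicals for 48 h at up to 100 uM in half-log steps, with 0.5% DMSO vehicle.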
# [5] = read-out: Transforming Growth Factor (TGFA), TGFA (gene 7039); test: LTEA_HepaRG_TGFA: Life Technologies and Expression Analysis (LTEA) Assay for Transforming Growth Factor (TGFA) using HepaRG (AID 2283532); conditions: mRNA level, 48 h; actives raise or lower the signal
# Procedure, shortened: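 Gene expression of TGFA was quantified by qRT-PCR after human HepaRG cells were treated for 48 h with test chemicals (eight concentrations, highest 100 uM, 0.5% DMSO). Activity in either direction was fitted relative to DMSO.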
# [6] = read-out: Transforming Growth Factor (TGFB1), TGFB1 (gene 7040); test: LTEA_HepaRG_TGFB1: Life Technologies and Expression Analysis (LTEA) Assay for Transforming Growth Factor (TGFB1) Transporter using HepaRG (AID 2283533); conditions: mRNA level, 48 h; actives raise or lower the signal
# Procedure, shortened: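 HepaRG, 48 h post-plating, switched to serum-free induction medium; chemicals 100 uM top, half-log, 8 pts, 0.5% DMSO, dup; 48 h exposure; RNA → Fluidigm TaqMan qRT-PCR; norm ACTB/GAPDH/POLR2A; bidirectional fit vs DMSO.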
# [7] = read-out: TIMP1, TIMP1 (gene 7076); test: LTEA_HepaRG_TIMP1: Life Technologies and Expression Analysis (LTEA) Assay for TIMP1 using HepaRG (AID 2283534); conditions: mRNA level, 48 h; actives raise or lower the signal;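 on outcome: TaqMan qRT-PCR signal normalized to ACTB GAPDH and POLR2A housekeeping genes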
# Procedure, shortened: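 Readout is TIMP1 mRNA level measured by qRT-PCR and normalized to three housekeeping genes. Human HepaRG cells were treated for 48 h in duplicate at eight concentrations up to 100 uM (0.5% DMSO); gain or loss fitted against DMSO.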
# [8] = read-out: Tumor necrosis factor receptor 1 (TNFRSF1A), TNFRSF1A (gene 7132); test: LTEA_HepaRG_TNFRSF1A: Life Technologies and Expression Analysis (LTEA) Assay for Tumor necrosis factor receptor 1 (TNFRSF1A) using HepaRG (AID 2283535); conditions: mRNA level, 48 h; actives raise or lower the signal
# Procedure, shortened: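 Read-out is TNFRSF1A transcript level by TaqMan qRT-PCR, normalized to three housekeeping genes, scored as gain or loss of signal versus 0.5% DMSO. Human HepaRG cells received test chemicals for 48 h at up to 100 uM (half-log series).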
# [9] = read-out: Thyroid Hormone Responsive (THRSP), THRSP (gene 7069); test: LTEA_HepaRG_THRSP: Life Technologies and Expression Analysis (LTEA) Assay for Thyroid Hormone Responsive (THRSP) using HepaRG (AID 2283536); conditions: mRNA level, 48 h; actives raise or lower the signal
# Procedure, shortened: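 Cell model: human HepaRG, approx. 100,000 cells/well, 0.5% DMSO vehicle. Exposure lasts 48 h; phenobarbital 1 mM serves as induction positive control. Gene expression is measured by qRT-PCR against three endogenous control genes.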
# [10] = read-out: Cellular tumor antigen p53 (Homo sapiens) (UniProt P04637); test: LTEA_HepaRG_TP53: Life Technologies and Expression Analysis (LTEA) Assay for Tumor Protein P53 (TP53) using HepaRG (AID 2283537); conditions: mRNA level, 48 h; actives raise or lower the signal
# Procedure, shortened: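 Gain or loss of TP53 mRNA signal is scored relative to 0.5% DMSO after 48 h chemical treatment of HepaRG liver cells, tested in duplicate at eight half-log concentrations up to 100 uM.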
# [11] = read-out: UDP glucuronosyltransferase (UGT1A1), UGT1A1 (gene 54658); test: LTEA_HepaRG_UGT1A1: Life Technologies and Expression Analysis (LTEA) Assay for UDP glucuronosyltransferase (UGT1A1) using HepaRG (AID 2283538); conditions: mRNA level, 48 h; actives raise or lower the signal
# Procedure, shortened: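 HepaRG, 48 h chemical exposure (top 100 uM, half-log 8-pt, 0.5% DMSO vehicle), duplicate wells; qRT-PCR (TaqMan, Fluidigm array) for UGT1A1 mRNA, housekeeping-normalized; bidirectional curve fit vs DMSO baseline.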
# [12] = read-out: UDP glucuronosyltransferase (UGT1A6), UGT1A6 (gene 54578); test: LTEA_HepaRG_UGT1A6: Life Technologies and Expression Analysis (LTEA) Assay for UDP glucuronosyltransferase (UGT1A6) using HepaRG (AID 2283539); conditions: mRNA level, 48 h; actives raise or lower the signal
# Procedure, shortened: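 HepaRG, 48 h post-plating switch to serum-free induction medium; chemical 48 h, 100 uM top, half-log x8, duplicate, 0.5% DMSO. Phenobarbital 1mM induction control. UGT1A6 mRNA by TaqMan qRT-PCR; gain/loss fit vs DMSO.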
# [13] = read-out: X-box binding protein 1 (XBP1), XBP1 (gene 7494); test: LTEA_HepaRG_XBP1: Life Technologies and Expression Analysis (LTEA) Assay for X-box binding protein 1 (XBP1) using HepaRG (AID 2283540); conditions: mRNA level, 48 h; actives raise or lower the signal
# Procedure, shortened: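 Transcript levels of XBP1, measured by qRT-PCR and normalised to three housekeeping genes, were fitted bidirectionally relative to 0.5% DMSO controls. Human HepaRG cells received eight-point half-log dilutions from 100 uM for 48 h.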
# [14] = LTEA_HepaRG_LDH_cytotoxicity: Cytotoxicity Assessment in the Life Technologies and Expression Analysis (LTEA) Assay (AID 2283563; active means hit-call score of the fitted dose curve at least 0.9, where 1 is the maximum;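 on AC50: LDH activity released into spent culture medium as a marker of cell death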)
# Procedure, shortened: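 Cells were thawed and plated for 48 h. Medium was then replaced with serum-free induction medium. Chemicals (8 half-log points, maximum 100 uM, 0.5% DMSO) were added in duplicate for 48 h, after which spent medium was assayed for LDH.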
# [15] = ATG_XTT_Cytotoxicity: Cytotoxicity Assessment in the Attagene TRANS-FACTORIAL HepG2 Assay (AID 2283584; active means hit-call score of the fitted dose curve at least 0.9, where 1 is the maximum)
# Procedure, shortened: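 Cells: human HepG2, transiently transfected with MRTU reporter constructs. Exposure 24 h. Readout: XTT, cell number. Baseline/neg ctrl DMSO; loss-of-signal scored.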
# [16] = TOX21_p53_BLA_p3_viability: Viability Assessment in the Tox21 HCT-116 p53 Agonism Beta-lactamase Assay, Phase 3 (AID 2283593; active means hit-call score of the fitted dose curve at least 0.9, where 1 is the maximum;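 further: cells exposed to compound for 16 h before reading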)
# Procedure, shortened: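 HCT-116 cells (4000/well) rested 5 h at 37C, then got DMSO compounds by pin tool (217-fold dilution) for 16 h at 37C, 5% CO2. After the bla read, CellTiter-Glo was added and luminescence read at 30 min, room temperature.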
# [17] = target: Cellular tumor antigen p53 (Homo sapiens) (UniProt P04637); test: TOX21_p53_BLA_p3_ratio: Tox21 HCT-116 p53 Agonism Beta-lactamase Assay, Ratio, Phase 3 (AID 2283596; active means hit-call score of the fitted dose curve at least 0.9, where 1 is the maximum)
# Procedure, shortened: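 Cells were seeded at 4000/well, rested 5 h at 37C, then dosed with DMSO compound solutions (217-fold dilution) for 16 h. CCF4-AM substrate was loaded for 2 h at room temperature, and the 460/530 nm emission ratio was fitted for gain of signal versus DMSO.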
# [18] = TOX21_p53_BLA_p4_viability: Viability Assessment in the Tox21 HCT-116 p53 Agonism Beta-lactamase Assay, Phase 4 (AID 2283597; active means hit-call score of the fitted dose curve at least 0.9, where 1 is the maximum;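 further: hits lower the luminescence signal meaning cytotoxicity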)
# Procedure, shortened: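 Readout: ATP luminescence (CellTiter-Glo), measured 30 min after reagent addition at RT. The reagent followed a 2 h CCF4-AM incubation, and the cells had been exposed to compound for 16 h at 37C.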
# [19] = read-out: solute carrier (SLCO1B1), SLCO1B1 (gene 10599); test: LTEA_HepaRG_SLCO1B1: Life Technologies and Expression Analysis (LTEA) Assay for solute carrier (SLCO1B1) using HepaRG (AID 2283530); conditions: mRNA level, 48 h; actives raise or lower the signal
# Procedure, shortened: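 HepaRG, serum-free induction medium, 48 h dosing, 8-pt half-log from 100 uM, 0.5% DMSO vehicle, duplicates. Readout: SLCO1B1 mRNA, qRT-PCR, ACTB/GAPDH/POLR2A normalization; up or down fit vs DMSO.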
# Chain of Nuclear factor erythroid 2-related factor 2 (Homo sapiens) (Q16236 whole entry, looked up): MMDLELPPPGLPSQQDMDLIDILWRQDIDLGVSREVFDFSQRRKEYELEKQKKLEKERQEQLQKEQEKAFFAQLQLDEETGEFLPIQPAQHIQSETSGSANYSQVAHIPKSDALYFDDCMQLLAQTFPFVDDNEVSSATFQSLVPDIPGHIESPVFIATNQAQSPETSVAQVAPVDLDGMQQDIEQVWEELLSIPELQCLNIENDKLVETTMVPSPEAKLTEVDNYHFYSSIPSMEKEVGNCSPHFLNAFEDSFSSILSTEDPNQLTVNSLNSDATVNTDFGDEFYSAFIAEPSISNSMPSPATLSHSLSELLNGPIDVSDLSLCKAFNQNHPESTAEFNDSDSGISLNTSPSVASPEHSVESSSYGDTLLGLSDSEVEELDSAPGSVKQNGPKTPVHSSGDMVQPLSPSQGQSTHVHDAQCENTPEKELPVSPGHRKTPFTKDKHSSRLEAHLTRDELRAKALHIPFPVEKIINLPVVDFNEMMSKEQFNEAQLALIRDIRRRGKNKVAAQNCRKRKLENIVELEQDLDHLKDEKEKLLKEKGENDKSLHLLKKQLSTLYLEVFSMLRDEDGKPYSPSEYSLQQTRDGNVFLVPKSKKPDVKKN
# Chain of Cellular tumor antigen p53 (Homo sapiens) (P04637 whole entry, looked up): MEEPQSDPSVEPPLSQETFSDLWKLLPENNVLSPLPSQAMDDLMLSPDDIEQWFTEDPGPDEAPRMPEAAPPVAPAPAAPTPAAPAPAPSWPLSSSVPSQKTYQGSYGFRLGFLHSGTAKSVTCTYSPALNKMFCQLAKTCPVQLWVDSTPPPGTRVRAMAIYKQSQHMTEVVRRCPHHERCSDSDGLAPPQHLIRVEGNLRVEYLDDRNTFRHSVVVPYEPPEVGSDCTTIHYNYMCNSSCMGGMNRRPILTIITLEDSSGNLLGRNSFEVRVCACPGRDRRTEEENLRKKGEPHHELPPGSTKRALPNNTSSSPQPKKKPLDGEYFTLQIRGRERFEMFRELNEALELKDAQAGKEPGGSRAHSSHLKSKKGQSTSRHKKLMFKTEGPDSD
# Chain of Signal transducer and activator of transcription 3 (Homo sapiens) (P40763 whole entry, looked up): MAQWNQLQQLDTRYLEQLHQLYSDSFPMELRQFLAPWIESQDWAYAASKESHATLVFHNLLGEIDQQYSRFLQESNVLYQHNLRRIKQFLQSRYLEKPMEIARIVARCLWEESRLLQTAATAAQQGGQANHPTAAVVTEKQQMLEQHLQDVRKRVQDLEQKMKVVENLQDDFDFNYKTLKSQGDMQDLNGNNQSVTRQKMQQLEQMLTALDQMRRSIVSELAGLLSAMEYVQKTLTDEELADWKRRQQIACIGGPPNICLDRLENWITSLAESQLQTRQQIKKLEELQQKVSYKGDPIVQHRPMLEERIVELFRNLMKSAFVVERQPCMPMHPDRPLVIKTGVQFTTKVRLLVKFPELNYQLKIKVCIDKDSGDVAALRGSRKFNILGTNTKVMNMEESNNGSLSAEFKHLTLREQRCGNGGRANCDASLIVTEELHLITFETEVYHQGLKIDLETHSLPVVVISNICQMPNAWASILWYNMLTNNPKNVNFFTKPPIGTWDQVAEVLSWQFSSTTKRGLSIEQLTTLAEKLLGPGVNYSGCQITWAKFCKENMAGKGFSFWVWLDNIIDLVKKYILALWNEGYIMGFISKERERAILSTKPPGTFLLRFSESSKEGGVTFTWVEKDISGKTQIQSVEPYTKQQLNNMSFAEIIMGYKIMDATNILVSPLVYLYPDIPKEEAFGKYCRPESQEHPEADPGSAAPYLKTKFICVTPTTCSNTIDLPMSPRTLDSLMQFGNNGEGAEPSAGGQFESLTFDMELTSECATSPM
smiles,measurement,setting,value
O=C(O)c1ccccc1,outcome,[1],inactive
same,outcome,[2],inactive
same,outcome,[3],inactive
same,outcome,[4],inactive
same,outcome,[5],inactive
same,outcome,[6],inactive
same,outcome,[7],inactive
same,outcome,[8],inactive
same,outcome,[9],inactive
same,outcome,[10],inactive
same,outcome,[11],inactive
same,outcome,[12],inactive
same,outcome,[13],inactive
same,outcome,[14],inactive
same,outcome,[15],inactive
same,outcome,[16],inactive
same,outcome,[17],inactive
same,outcome,[18],inactive
Cc1nn(C)c(Oc2ccccc2)c1C=NOCc1ccc(C(=O)OC(C)(C)C)cc1,AC50,[1],33 µM (active)
same,outcome,[2],inactive
same,outcome,[3],inactive
same,AC50,[19],23.2 µM (active)
same,AC50,[4],42.4 µM (active)
same,AC50,[5],12.2 µM (active)
same,AC50,[6],63.2 µM (active)
same,AC50,[7],6.47 µM (active)
same,outcome,[8],inactive
same,AC50,[9],3.57 µM (active)
same,AC50,[10],6.96 µM (active)
same,AC50,[11],2.29 µM (active)
same,AC50,[12],1.61 µM (active)
same,outcome,[13],inactive
same,AC50,[14],8.6 µM (active)
same,outcome,[16],inactive
same,outcome,[17],inactive
same,outcome,[18],inactive
CCCCC(CC)COC(=O)c1ccccc1C(=O)O (stereo not given),outcome,[1],inactive
same,outcome,[2],inactive
same,outcome,[3],inactive
same,outcome,[4],inactive
same,outcome,[5],inactive
same,outcome,[6],inactive
same,outcome,[7],inactive
same,outcome,[8],inactive
same,outcome,[9],inactive
same,outcome,[10],inactive
same,AC50,[11],64.9 µM (active)
same,outcome,[12],inactive
same,outcome,[13],inactive
same,outcome,[14],inactive
same,outcome,[15],inactive
same,outcome,[16],inactive
same,outcome,[17],inactive
same,outcome,[18],inactive
C#C[C@]1(O)CC[C@H]2[C@@H]3CCC4=CC(=O)CC[C@@H]4[C@H]3CC[C@@]21CC,outcome,[1],inactive
same,outcome,[2],inactive
same,outcome,[3],inactive
same,AC50,[19],0.0325 µM (active)
same,outcome,[4],inactive
same,outcome,[5],inactive
same,outcome,[6],inactive
same,outcome,[8],inactive
same,AC50,[9],0.0275 µM (active)
same,outcome,[10],inactive
same,AC50,[11],0.291 µM (active)
same,outcome,[12],inactive
same,outcome,[13],inactive
same,outcome,[14],inactive
same,outcome,[15],inactive
same,outcome,[16],inactive
same,outcome,[17],inactive
same,outcome,[18],inactive
CC(=O)[C@H]1CC[C@H]2[C@@H]3CCC4=CC(=O)CC[C@]4(C)[C@H]3CC[C@]12C,outcome,[1],inactive
same,AC50,[2],88.6 µM (active)
same,AC50,[3],63.1 µM (active)
same,AC50,[19],75.2 µM (active)
same,AC50,[4],38.5 µM (active)
same,AC50,[5],33.1 µM (active)
same,AC50,[6],91.8 µM (active)
same,AC50,[7],22.2 µM (active)
same,AC50,[8],90.6 µM (active)
same,outcome,[9],inactive
same,outcome,[10],inactive
same,AC50,[11],37.9 µM (active)
same,AC50,[12],63.7 µM (active)
same,outcome,[13],inactive
same,AC50,[14],35.8 µM (active)
same,outcome,[15],inactive
same,outcome,[16],inactive
same,outcome,[17],inactive
same,outcome,[18],inactive
CN(C)C(=O)Nc1ccc(Cl)c(Cl)c1,AC50,[1],83.3 µM (active)
same,outcome,[2],inactive
same,outcome,[3],inactive
same,outcome,[19],inactive
same,outcome,[4],inactive
same,outcome,[5],inactive
same,outcome,[6],inactive
same,outcome,[7],inactive
same,outcome,[8],inactive
same,AC50,[9],27.2 µM (active)
same,outcome,[10],inactive
same,AC50,[11],23.5 µM (active)
same,outcome,[12],inactive
same,AC50,[13],21.7 µM (active)
same,outcome,[14],inactive
same,outcome,[15],inactive
same,outcome,[16],inactive
same,outcome,[17],inactive
same,outcome,[18],inactive
